Screening results as filed in PubChem BioAssay.
This is one part of a sample in which hits are shown more often than they occur.
Tg IFNy HTS = inhibitors of Toxoplasma gondii growth with IFN-gamma. Toxoplasma gondii growth in IFN-gamma-treated host cells; stronger effect = lower value. activity change, negative = inhibition, % (concentration not given with the values). 69,000 compounds, 3.8% hits. AID 1259416; in the data active = activity change below about -70%, passing the limit was not always enough;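 note: host cells are HeLa cells infected with Toxoplasma gondii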
Active calls of the source: *; ! = not active in a repeat.

SMILES | Tg IFNy HTS
COCCN1C(=O)CCC2C1CCN2C(=O)Cc1ccc(F)cc1 (stereo not drawn) | 3
CC(=O)NCCc1csc(C2CCN(C(=O)NCc3ccc(C)cc3)CC2)n1 | 19
C#C[C@]1(O)CCC2C3CCC4=Cc5oncc5C[C@]4(C)C3CC[C@@]21C (stereo partly drawn) | -74*!
CO[C@@H]1CN(C)C(=O)c2ccc(NC(=O)c3nc4ccccc4s3)cc2OC[C@@H](C)N(Cc2cccnc2)C[C@H]1C | -85*
C=CCSc1ncnc2c1sc1nc(C)cc(C)c12 | 99
Cc1ccc(/C=C/C(=O)N2CCCC(c3nc(CCNC(=O)C4CC4)cs3)C2)cc1 (stereo not drawn) | -67
Cc1ccc(CC2(O)CC(C)N(C)CC2C)cc1 (stereo not drawn) | 11
COc1ncc(C(=O)N2CCOC(c3ccc(Cl)c(Cl)c3)C2)cn1 (stereo not drawn) | -15
CC(=O)N1CC(C)Oc2ccc(S(=O)(=O)N3CCC4(CC3)Nc3ccccc3-n3cccc34)cc21 (stereo not drawn) | 3
Cc1onc(-c2c(F)cccc2Cl)c1C(=O)ON=C1C2CC3CC(C2)CC1C3 | -85*
Cc1ccc2c(c1)C1(CCN(CC(=O)O)CC1)CC2OCC1CC1 (stereo not drawn) | -7
COc1cccc(NC(=O)Nc2ccc3c(c2)C(=O)N(C)C[C@H](OC)[C@H](C)CN[C@@H](C)CO3)c1 | 19
CCCCOc1ccc(S(=O)(=O)N(Cc2ccccc2)Cc2ccccc2)cc1 | -27
CN(CCn1cccn1)c1nc(-c2cccnc2)nc2c1cnn2C | -40
C=CCn1c(=O)c(C(=O)NCc2cccs2)c(O)c2ccccc21 | 355
CC(NC(=O)c1cccc(C#CC(C)(C)O)c1)C1=CCCCC1 (stereo not drawn) | -5
C=CCNC(=O)c1ccc(-c2ccc(F)c(CO)c2)o1 | 45
N#Cc1ccc(CN2CC[C@]3(CCC[C@@H]3C(=O)N3CCOCC3)C2)cc1 | -18
O=C1CN2Cc3c(ccc(Cl)c3Cl)N=C2N1 | -83*!
COc1cccc([C@@H]2C[C@H](NC(C)=O)C[C@H](C3CCCCC3)O2)c1F | -32
CCCC(=O)Nc1ccc2c(c1)C(=O)N(C)C[C@@H](OC)[C@H](C)CN(Cc1cc(-c3ccccc3)on1)[C@H](C)CO2 | -81*
Cc1cccc(-c2noc(CN(C)Cc3cc4n(n3)CCNC4)n2)c1 | 28
CCCc1ncc(-c2ccncc2C)c(C2CCCN2C(=O)c2sc(NC)nc2C)n1 (stereo not drawn) | -13
Cc1ccc(S(=O)(=O)Oc2ccc(OS(=O)(=O)c3ccc(C)cc3)cc2)cc1 | -52
COc1ccccc1-c1nc(CN(c2ccccc2OC)S(=O)(=O)c2ccccc2C)c(C)o1 | -55
SMILES | Tg IFNy HTS
CN1CCC2(CC1)N=C(c1ccccc1O)CC(c1ccccc1O)N2 (stereo not drawn) | 32
CCN1c2cc(C)ccc2-n2cccc2C12CCN(C(=O)Nc1cccc(C)c1)CC2 | -59
C[C@]12CCC3c4ccc(OC(=O)c5ccccc5)cc4CCC3C1CC[C@@H]2O (stereo partly drawn) | -87*
CC(NC(=O)Cc1ccc2nc[nH]c2c1)c1cc2cc(Cl)ccc2o1 (stereo not drawn) | -18
CCOc1ccc(CNc2nc(-c3nnc(-c4cccc(C)c4)o3)nc3ccccc23)cc1 | -16
Cc1cc(CN(C)CC(=O)NCCc2cccc(Cl)c2)n[nH]1 | 0
CCc1cc(-n2cnc3c(C)ncnc32)ccc1NC(C)=O | 0
Cn1cc(-c2cc3n(n2)CCC(=O)N3CC(=O)N2CCCC2)c2ccccc21 | 29
COc1cc(N2CC[C@H]3[C@@H]2CCN3C(=O)c2occc2C)ncn1 | -4
COc1cccc(C(=O)N2CCC3(CC2)Nc2cc(F)ccc2-n2cccc23)c1 | 7
COc1cccc([C@@H](C)NC(=O)CCC(=O)NC2CCCC2)c1 | 4
COc1cccc(-c2cn(Cc3nc(C)cc(C(F)(F)F)n3)nn2)c1OC | -3
CN(C)CCCOc1cccc(C(=O)O)c1 | -15
C1=C(c2ccccc2)CC(c2ccccc2)=NN=C1c1ccccc1 | -87*
O=S(=O)(Cc1ccc(Cl)cc1)CC(O)COc1ccc(F)cc1 (stereo not drawn) | 19
CN(C)CCNC(=O)c1cc(-c2cnc(NCc3ccccc3)nc2)cn1C | -36
Cc1nn(C)cc1C(C)NC(=O)CC1CCN(Cc2cccc(C(F)(F)F)c2)CC1 (stereo not drawn) | 0
CCCS(=O)(=O)N1CCC2(CC1)Nc1ccc(C)c(C)c1-n1cccc12 | 18
O=C(NOCCO)c1cc(CN2OCCCC2=O)c(F)c(F)c1Nc1ccc(I)cc1F | 9
Cc1nc(OCC(=O)Nc2ccc(Cl)cc2Cl)c2ccccc2n1 | 6
COCC(=O)Nc1ccc2c(c1)OC[C@@H](C)N(C)C[C@@H](C)[C@@H](OC)CN(C)C2=O | -19
CCc1cnc(N2CCC3(CCN(C(=O)c4cnccn4)CC3)C2)nc1 | 10
CCc1ccc(C2c3[nH]c4ccccc4c3CCN2C(=O)CSC)cc1 (stereo not drawn) | 1
O=c1cc2nn[nH]n2nc1-c1ccccc1 | 124
COc1ccc(NC(=O)c2nc(Nc3ccc(C)cc3)c3ccccc3n2)c(OC)c1 | -112*
SMILES | Tg IFNy HTS
O=C(Nc1cccc(C(F)(F)F)c1)N1CCSCC1 | -29
Cc1ccc(-c2nc(C)c(CCNC(=O)C(=O)Nc3ccc(Cl)cc3)s2)cc1 | 83
Cc1c(-c2cc(NC(=O)c3ccccc3)n(C)n2)sc2ccc(Cl)cc12 | -59
CN(C)c1cccc(C(=O)N2CCc3c([nH]c4ccccc34)C2c2ccccc2)c1 (stereo not drawn) | -111*
O=C1N(CCCc2ccccc2)CCCC1(O)CNC1CCC(O)CC1 (stereo not drawn) | -4
OC1(c2cccc(C(F)(F)F)c2)CCN(Cc2ccsc2)CC1 | -9
Nc1nc(Nc2ccccc2)nc2c1ncn2C1OC(CO)C(O)C1O (stereo not drawn) | 17
Cc1ccc(C)c(NC(=O)Cn2c(=O)cc(C(=O)N3CCOCC3)c3ccccc32)c1 | 0
Cc1nc(-c2ccccc2)c(NC(=O)c2ccccc2)s1 | 12
Nc1nc(Nc2ccc3c(c2)CC[C@@H](N2CCCC2)CC3)nn1-c1cc2c(nn1)-c1ccccc1CCC2 | -76*
Cc1ccc(-c2nc(C(=O)N3CCCCC3c3cccnc3)c3n2CCCCC3)cc1 (stereo not drawn) | 105
COc1cccc(-c2ccc3c(c2)O[C@@H](CN(C)Cc2cccnc2)[C@@H](C)CN([C@@H](C)CO)S3(=O)=O)c1 | -55
Cc1nn(C)c(C)c1NC(=O)CN1CCC(O)(c2ccccc2F)CC1 | -14
COc1ccc2c3c(n(C)c2c1)[C@H](CO)N(C(=O)Nc1ccc(F)cc1)CC31CCN(S(=O)(=O)c2cccc(C)c2)CC1 | -74*
CCn1c(C2CCCN(C(=O)c3cnc(C)cn3)C2)nn(C)c1=O (stereo not drawn) | 5
Cn1c(=O)c2c3nc4ccccc4cc3c(=O)n(C)c2n(C)c1=O | -13
CC(C)(C)OC(=O)N1CCN(c2cccnc2)CC1C(=O)O (stereo not drawn) | -9
CC(C)NC(=O)N1CCC(c2nnc3ccc(C(=O)CC4CCOCC4)cn23)C1 (stereo not drawn) | -40
Cc1cc(C)n(-c2nc3ccccc3s2)n1 | 417
COc1ccc(N2CCN(C(=O)c3nc(-c4cccc(F)c4)n4c3CCCCC4)CC2)cc1 | 43
c1csc(-c2nnc3n2C2(CCCC2)Cc2ccccc2-3)c1 | -97*
Cc1cc(C)c(NC(=O)C(=O)NCCc2csc(-c3cccc(F)c3)n2)c(C)c1 | -80*
Cc1cnc(C)c(N2C[C@@H]3[C@H](C2)[C@H]2CC[C@@H]3O2)n1 | -4
COCCO[C@H]1CCN(C(=O)c2ccc[nH]2)[C@H]1Cc1cccnc1 | -2
O=C(O)c1ccc2nc3c(nc2c1)-c1cccc2cccc-3c12 | -110*
